Reference: PubChem BioAssay (NCATS)
Inconclusive results are not listed. A call without a number means that no potency is given here. The source made the active and inactive calls. The call rests on the fitted dose curve; in most records, active means well fitted inhibition curve with a large enough effect; inconclusive means small, poorly fitted or top-dose-only effect; inactive means flat fitted curve, though single readings scatter.

Biological target: Calcium and integrin-binding protein 1 (Homo sapiens) (UniProt Q99828)
Sequence (Q99828 whole entry, looked up): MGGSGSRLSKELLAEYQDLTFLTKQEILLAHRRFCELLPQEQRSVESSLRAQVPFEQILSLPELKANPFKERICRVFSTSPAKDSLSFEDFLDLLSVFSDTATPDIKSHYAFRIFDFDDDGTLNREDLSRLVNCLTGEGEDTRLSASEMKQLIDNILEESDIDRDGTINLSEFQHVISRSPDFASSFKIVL
Test: Primary qHTS for Identification of Calcium Integrin Binding Protein 1 (CIB1) Competitor (AID 1508620); further: top concentration of the series differs between compounds
Conditions: CIB1-GST / FITC-alphaIIb peptide fluorescence polarization; series mostly up to 114 µM
In short: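 Fluorescence polarization competition: GST-tagged CIB1 (1 uM final) preincubated with compound 15 min at room temperature, then FITC-labelled alphaIIb peptide (100 nM final) added. After 15 min at room temperature, polarization read at Ex 480/Em 540.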

Row | SMILES | Potency
1 | CC(C)(C)OC(=O)N1CCN(c2ccc(NCc3nnc(-c4ccc(C#N)cc4)o3)cc2)CC1 | inactive
2 | Cc1ccc(N2C(=O)c3ccccc3C2=O)c(C)c1 | inactive
3 | Cc1nnc(-c2ccccc2)n1CCCn1ccnc1 | inactive
4 | O=S(=O)(NC[C@@H]1CCC[C@H](CNS(=O)(=O)c2c(F)cccc2F)C1)c1ccc2c(c1)OCCO2 | inactive
5 | Cc1ccc(NS(=O)(=O)c2ccc3c(c2)NC(=O)CO3)cc1C | inactive
6 | COc1cccc(S(=O)(=O)N2CCN(S(=O)(=O)c3ccc4c(c3)OCCO4)CC2)c1 | inactive
7 | Cc1c(P(=S)(c2ccccc2)c2ccccc2)c2ccccc2n1C(=O)NCc1ccccc1 | inactive
8 | COc1ccc(-c2nnc3n2N=C(c2cccc(OC)c2)CS3)cc1 | inactive
9 | COc1ccc(N2Cc3cccc(C(=O)O)c3C2=O)cc1OC | inactive
10 | O=C1CCCC2=C1C(c1[nH]ncc1Cl)NC(=NCCc1ccccc1)N2 (configuration not stated) | inactive
11 | CCOC(=O)c1ccc2c(c1)c(C(C)=O)c(C)n2-c1ccc(OC)cc1 | inactive
12 | O=C(Nc1ccc(Cl)c([N+](=O)[O-])c1)Nc1cccc(-c2ccncc2)n1 | inactive
13 | N#Cc1cccc(S(=O)(=O)N2CCN(S(=O)(=O)c3ccc4c(c3)OCCO4)CC2)c1 | inactive
14 | COc1ccc(-c2ccc3ncnc(NCC4CCCO4)c3c2)cc1OC (configuration not stated) | inactive
15 | COc1ccc(C2Nc3ccccc3C(=O)N2Cc2ccccc2)cc1COc1cccc(C(F)(F)F)c1 (configuration not stated) | inactive
16 | Cc1ccc(N[S+](=O)([O-])c2cc3c(cc2Cl)NC(=O)CO3)cc1Br | inactive
17 | COc1cccc(NC(=S)N2CCN(c3cccc(C(F)(F)F)n3)CC2)n1 | inactive
18 | CCNc1ncnc2ccc(-c3ccc4c(c3)OCO4)cc12 | inactive
19 | O=C(Nc1ccc(Cl)c(Cl)c1)N1CCN(c2ccncc2)CC1 | inactive
20 | O=C(Nc1ccccc1)C1CCN(c2nc(-c3ccc(Br)cc3)cs2)CC1 | inactive
21 | COc1cccc(C2c3c(ncn(-c4ccc(C#N)cc4)c3=N)Oc3ccc4ccccc4c32)c1 (configuration not stated) | inactive
22 | Cc1c(P(=O)(c2ccccc2)c2ccccc2)c2ccccc2n1C | inactive
